PriA SSB inh: K. pneumoniae PriA-SSBct interaction inhibition. inhibition, % at 33 µM. actives 0.6% (n = 430,000). AlphaScreen SSBct-PriA binding, biotinylated peptide; in the data active = inhibition mostly above about 37%, no sharp cut-off; inactive = mostly below about 20%
Bead autofluor: counter-screen for toxin protease inhibitors: compound fluorescence; AID 624483; compound autofluorescence counterscreen, microsphere flow cytometry; active compounds read high; fluorescence intensity (test concentration not listed); actives 3.1% (n = 360,000); in the data active = fluorescence intensity above about 16000; inconclusive = no clear call, values can overlap the other calls
BoNT-A LC inh2: blocks Botulinum neurotoxin A light chain protease | AID 588499 | inhibition, % at 10 µM | multiplex microsphere protease substrate cleavage, flow cytometry | actives 0.17% (n = 360,000)
BoNT F protease: BoNT F light chain protease inhibition; actives 0.22% (n = 360,000); AID 588497; inhibition, % at 10 µM; Multiplex microsphere protease cleavage assay, flow cytometry; in the data active = inhibition above about 35%, passing the limit was not always enough; inconclusive = no clear call, values can overlap the other calls
Anthrax LF prot: inhibitors of Bacillus anthracis lethal factor protease; P15917; multiplex microsphere protease cleavage assay, LF; inhibition, % at 10 µM; actives 0.12% (n = 360,000)
Target sequence (P15917 whole entry, looked up): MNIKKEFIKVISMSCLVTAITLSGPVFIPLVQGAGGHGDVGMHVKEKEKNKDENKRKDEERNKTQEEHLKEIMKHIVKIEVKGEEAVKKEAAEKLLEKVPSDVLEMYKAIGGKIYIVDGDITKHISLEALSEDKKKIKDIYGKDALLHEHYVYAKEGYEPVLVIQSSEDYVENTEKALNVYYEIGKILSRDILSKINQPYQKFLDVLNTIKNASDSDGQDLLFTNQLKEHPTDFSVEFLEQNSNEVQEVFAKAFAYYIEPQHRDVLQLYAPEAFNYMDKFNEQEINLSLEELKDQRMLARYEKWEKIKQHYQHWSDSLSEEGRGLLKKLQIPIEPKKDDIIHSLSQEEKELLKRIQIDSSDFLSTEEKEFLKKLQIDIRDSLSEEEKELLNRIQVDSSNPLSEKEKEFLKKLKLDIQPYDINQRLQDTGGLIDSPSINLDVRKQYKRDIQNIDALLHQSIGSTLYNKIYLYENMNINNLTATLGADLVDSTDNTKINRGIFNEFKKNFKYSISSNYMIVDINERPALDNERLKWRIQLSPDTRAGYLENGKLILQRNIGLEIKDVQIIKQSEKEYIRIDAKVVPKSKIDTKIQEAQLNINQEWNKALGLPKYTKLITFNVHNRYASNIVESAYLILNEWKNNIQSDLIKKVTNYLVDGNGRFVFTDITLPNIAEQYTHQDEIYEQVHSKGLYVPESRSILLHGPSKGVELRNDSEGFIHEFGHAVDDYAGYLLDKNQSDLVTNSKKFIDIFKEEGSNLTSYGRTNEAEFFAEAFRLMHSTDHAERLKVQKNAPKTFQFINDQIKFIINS
Large screens that a line does not name were inactive; ! = a repeat was not active. An excerpt weighted towards active compounds, which were near 3.1% of everything screened. Rule as the data show it, unless noted: active = inhibition above about 30%; inconclusive = no clear call, values can overlap the other calls; inactive = below that.

O=C1C(=O)N(c2cccc(Cl)c2)C(c2ccccc2[N+](=O)[O-])/C1=C(\O)c1ccccc1 (stereo unspecified)	Bead autofluor 21218 (no result: PriA SSB inh)
Cc1nc2c(ccc3nc(NC(=O)/C=C/c4ccc([N+](=O)[O-])cc4)sc32)s1	none (no result: Bead autofluor, BoNT-A LC inh2, BoNT F protease, Anthrax LF prot)
N#C/C(=C/c1ccc(N2CCCCCC2)o1)c1ccc(Cl)cc1	Bead autofluor 22830
CCOC(=O)CSC1=C(C#N)C(c2ccccc2Cl)C(C(=O)OC)C(=O)N1 (stereo unspecified)	Bead autofluor 20786
C[n+]1c(/C=C/c2ccc(O)cc2)ccc2ccccc21	none
O=C(CN1CCCC1)Nc1sc2c(c1C(=O)Nc1ccc(Br)cc1)CCC2	PriA SSB inh 75
CCN(CC(=O)Nc1ccc2c(c1)OCCO2)S(=O)(=O)c1ccc(C)cc1	Bead autofluor 17435
O=C1c2ccccc2C(=O)C1Cc1cccc2ccccc12	Bead autofluor 21890
CS(=O)(=O)c1ccc(N2CCC(Cc3ccccc3)CC2)c([N+](=O)[O-])c1	PriA SSB inh 41.0 (no result: Bead autofluor, BoNT-A LC inh2, BoNT F protease, Anthrax LF prot)
COc1ccc(C(=O)Nc2ccc(S(=O)(=O)N3CCC(C)CC3)cc2)cc1Br	none (no result: Bead autofluor, BoNT-A LC inh2, BoNT F protease, Anthrax LF prot)
O=c1cc(CSc2nnnn2-c2ccccc2)nc(Nc2ccc(F)cc2)[nH]1	Bead autofluor 23279
Cc1ccc2c(c1)sc1nc(=O)n(-c3ccc(Cl)c(Cl)c3)c(=O)n12	Bead autofluor 22447, BoNT-A LC inh2 inconclusive
Cc1sc2ncnc(SCC(=O)Nc3nc(-c4ccccc4)ns3)c2c1C	none (no result: Bead autofluor, BoNT-A LC inh2, BoNT F protease, Anthrax LF prot)
Cc1ccccc1N1CCN(Cc2ccc(O)c3ncccc23)CC1	PriA SSB inh 86.9 (no result: Bead autofluor, BoNT-A LC inh2, BoNT F protease, Anthrax LF prot)
Cc1oc2cc(O)ccc2c(=O)c1N1C(=O)c2ccccc2C1=O	Bead autofluor 19700
CCOC(=O)c1ccc(NC(=O)Nc2nc3ccc(OC)cc3s2)cc1	none (no result: Bead autofluor, BoNT-A LC inh2, BoNT F protease, Anthrax LF prot)
CCOC(=O)c1c(-c2ccc(F)cc2)csc1NC(=O)CSc1cc(C)c2ccccc2n1	none (no result: Bead autofluor, BoNT-A LC inh2, BoNT F protease, Anthrax LF prot)
Cc1ccc(OCCNC(=O)C2CC(=O)N(c3ccc(C)cc3)C2)cc1 (stereo unspecified)	none
CCOc1cccc2c1OCC(=O)N(c1ccc(Br)cc1F)C2	none (no result: Bead autofluor, BoNT-A LC inh2, BoNT F protease, Anthrax LF prot)
Cc1cccnc1NCc1ccc(O)c2ncccc12	PriA SSB inh 57
Cc1cc(NC(=O)Cn2nc(-c3cccs3)ccc2=O)no1	none (no result: Bead autofluor, BoNT-A LC inh2, BoNT F protease, Anthrax LF prot)
CCCCn1c(=O)c(F)cn(Cc2ccc(OC)c([N+](=O)[O-])c2)c1=O	none
CCSc1ccccc1C(=O)NCc1nnnn1-c1ccc(C)cc1	none (no result: Bead autofluor, BoNT-A LC inh2, BoNT F protease, Anthrax LF prot)
CCSc1nnc(NC(=O)CSc2nnc(Cc3cccn3C)n2CCc2ccccc2)s1	Bead autofluor 20173, BoNT-A LC inh2 inconclusive
COc1ccc(C(N)=NOC(=O)CCCN2C(=O)c3ccccc3C2=O)cc1OC	none (no result: Bead autofluor, BoNT-A LC inh2, BoNT F protease, Anthrax LF prot)
O=C(NCc1ccc(F)cc1)C(c1ccncc1)N(C(=O)c1csnn1)C1CC1 (stereo unspecified)	none
C[C@](O)(CNC(=O)CSC1CCCC1)c1ccc2c(c1)OCO2	none (no result: Bead autofluor, BoNT-A LC inh2, BoNT F protease, Anthrax LF prot)
Cc1cc(NC(=O)Cn2cccc(-c3nc(C4CC4)no3)c2=O)no1	PriA SSB inh 26.0 (no result: Bead autofluor, BoNT-A LC inh2, BoNT F protease, Anthrax LF prot)
CCc1ccc(S(=O)(=O)N2C3CCC2CC(S(=O)(=O)c2ccccc2)C3)s1 (stereo unspecified)	none (no result: Bead autofluor, BoNT-A LC inh2, BoNT F protease, Anthrax LF prot)
CCn1c(O)c(C=C2N=c3ccccc3=N2)sc1=S	none
COc1ccccc1NC(=O)Cc1noc(CSc2nnc(C)s2)n1	Bead autofluor 22803
Fc1ccccc1COc1ccc(C=Nn2cnnc2)cc1	none (no result: Bead autofluor, BoNT-A LC inh2, BoNT F protease, Anthrax LF prot)
Cc1cc2n(n1)SC(Nc1ccc(F)c(Cl)c1)N2 (stereo unspecified)	Bead autofluor 20632, BoNT-A LC inh2 inconclusive
COc1ccc(-c2ccc(-c3noc(C)n3)c(OC)n2)cc1	none
CC1(C)Cc2nc3nc(SCC(=O)NCCc4ccccc4)n(-c4ccccc4)c(=O)c3cc2CO1	Bead autofluor 16362
O=C(CSCc1ccccc1)N1CCC(Oc2cccnn2)CC1	none (no result: Bead autofluor, BoNT-A LC inh2, BoNT F protease, Anthrax LF prot)
O=[N+]([O-])c1ccc(Cl)c(/C=N/n2c(-c3ccncc3)n[nH]c2=S)c1	BoNT F protease inconclusive, Anthrax LF prot 37 (no result: PriA SSB inh)
COc1ccc2sc(N(Cc3cccnc3)C(=O)c3ccn(C(C)C)n3)nc2c1	none (no result: Bead autofluor, BoNT-A LC inh2, BoNT F protease, Anthrax LF prot)
Cc1cccc(NC(=S)NNC(=O)CCn2cc(C)cn2)c1	Bead autofluor 22732, BoNT-A LC inh2 inconclusive
O=C(CSc1nc(O)cc(=O)n1-c1ccccc1)Nc1ccccn1	none
CN(C)CCCN(C(=O)c1cc2cc([N+](=O)[O-])ccc2s1)c1nc2cc3c(cc2s1)OCCO3	PriA SSB inh 46.0!
CN(C)S(=O)(=O)c1ccc(C(=O)NCCn2nc(C(F)(F)F)c3c2CCCC3)cc1	none (no result: Bead autofluor, BoNT-A LC inh2, BoNT F protease, Anthrax LF prot)
Cc1cccc(N2CCN(S(=O)(=O)c3ccc4c(c3)n(C)c(=O)c(=O)n4C)CC2C)c1 (stereo unspecified)	Bead autofluor 19587, BoNT-A LC inh2 inconclusive

High-throughput results from PubChem.
